Laboratory results from PubChem BioAssay (NCATS).
Inconclusive results are not listed. Activity calls are given as the source filed them. Calls follow the shape of the dose curve; as a rule, active = well fitted cell-killing curve with a large enough effect; inconclusive = small, poorly fitted or top-dose-only effect; inactive = flat fitted curve, though single readings scatter.

Assay: Quantitative highthroughput screen to assess conditional lethalithy of NOMO1 cells grown in RPMI1640 with dialyzed fetal bovine serum (RPMI+ds) (AID 1963877); also: nearly all actives have a fitted effect of over 30% in size
Conditions: NOMO1 in RPMI+dialyzed FBS viability, ATP luminescence, 48 h; series mostly up to 45.8 µM; viability: at the top concentration
Excerpt: Assay Provider: Jason Cantor Ph.D.
Department of Biochemistry
University of Wisconsin-Madison, Madison, WI, USA
Chemical screening studies have identified drug sensitivities across hundreds of cancer cell lines but most putative therapeutics fail to translate. Discovery and development of drug candidates in models that more accurately reflect nutrient levels in human blood is a major challenge. Here we performed high-throughput screens in conventional versus Human Plasma-Like Medium (HPLM) to identify compounds that were "missed" when screening using the artificial culture condition. Sets of conditional anticancer compounds spanned phases of clinical development and included non-oncology drugs were assessed. […] We also traced conditional phenotypes for several chemotherapeutics to availability of HPLM-specific metabolites and confirmed others for compounds whose reported targets are encoded by nonessential genes. Our findings establish generalizable strategies for exploiting conditional lethality in HPLM to reveal therapeutic candidates and mechanisms of action in cancer cells.
Described herein are the results of each viability screens against three cell lines: NOMO1 (an acute myeloid leukemia cell line); P12-Ichikawa (a T-cell acute lymphoblastic leukemia); and SEM (a B-cell ALL). Each assay was screened using 3 different cell culture media: homemade human plasma-Like medium with 10% dialyzed fetal bovine serum (HPLM+ds); RPMI1640 with 10% untreated FBS and 5mM glucose (RPMI+s); and RPMI1640 with 10% dialyzed fetal bovine serum and 5 mM glucose (RPMI+ds).
PROTOCOL TABLE (as described by Inglese J, Shamu CE and Guy RK. 2007)
SEQUENCE No. (e.g., 1, 2, 3, etc.); […] (e.g., Cells, Incubation, Reagent, etc.); VALUE and DESCRIPTION.
1; Cells; 5 uL; white, solid bottom 1536-well Greiner assay plate.
2; Compounds; 23 nL; Kalypsis pin tool (Wako USA) equipped with a 1536-well pin head to transfer to the assay plates.
3; Incubation; 48 hours; 37C incubation.
4; Reagent; 3 uL; CellTiter Glo (Promega).
5; Incubation; 5 min, room temperature
6; Detection; Luminescence, Viewlux PerkinElmer.
NOTES (numbers refer to Sequence numbers above)
1. Briefly, 5 ul of cell reagent was dispensed using a Multidrop Combi Dispenser. The NOMO1 and SEM cells were plated at 500 cells/well and the P12-Ichikawa line at 1000 cells/well.
2. After seeding the cells, 23 nL of MIPE 4.1 library compounds (in DMSO) were added to each plate using a Kalypsys 1536 Pintool dispenser. Bortezomib at final concentration of […] and DMSO were added to each plate as positive and negative controls respectively. For each screen, MIPE 4.1 compounds were added over an eleven-point concentration range […] in 3-fold dilutions.
3. Each plate was covered with a stainless steel gasketed lid to prevent evaporation and incubated for 48 hour at 37C, 95% relative humidity, and 5% CO2.
4-5. Three microliter CellTilter-GloTM luminescent substrate mix (Promega) reagent was added to the assay plate and incubated at room temperature for 5 min.
6. The luminescence signal was measured using a ViewLux (PerkinElmer) multiplate reader with a 2 second exposure time per plate. Data for each compound were normalized as percent viability such that measurements for DMSO and the empty well controls in each plate were defined as 100% and 0%, respectively.
Potency is read from the fitted curve at half-maximal effect.

| Structure (SMILES) | viability | Potency |
| --- | --- | --- |
| O=C(Oc1ccc([N+](=O)[O-])cc1)N1CCN(Cc2cccc(Oc3ccccc3)c2)CC1 | 97.4% (inactive) |  |
| COc1cc(OC)c(OC)cc1C=O | 97.8% (inactive) |  |
| CN(C)[C@@H]1C(=O)C(C(N)=O)=C(O)[C@@]2(O)C(=O)C3=C(O)c4c(O)cccc4[C@@](C)(O)[C@H]3C[C@@H]12 | 96% (inactive) |  |
| Cc1nc(-c2ccc(-c3ccc(C(=O)N4CCc5cc6c(cc54)C4(CCN(C)CC4)CO6)cc3)c(C)c2)no1 | 98.8% (inactive) |  |
| C=C[C@@H]1CN2CCC1C[C@H]2[C@H](O)c1ccnc2ccccc12 (stereo not given in full) |  | 18700 nM (active) |
| Cc1ccccc1-n1c(Cn2ncc3c(N)ncnc32)nc2cccc(C)c2c1=O |  | 833 nM (active) |
| CC(C)C[C@H](CN)CC(=O)O | 98.5% (inactive) |  |
| c1cc2c(cc1[C@H]1OC[C@H]3[C@H]1CO[C@H]3c1ccc3c(c1)OCO3)OCO2 | 98.2% (inactive) |  |
| C[C@]12CCC(=O)C=C1CC[C@@H]1[C@H]3CC[C@](C)(O)[C@@]3(C)CC[C@@H]12 | 99.7% [at 92.2 µM] (inactive) |  |
| C[C@]12Cc3cn[nH]c3C[C@@H]1CC[C@@H]1[C@H]2CC[C@@]2(C)[C@H]1CC[C@]2(C)O | 101% (inactive) |  |
| C[C@@H]1CC[C@H]2[C@@H](C)C(=O)O[C@@H]3O[C@@]4(C)CC[C@H]1[C@]32OO4 | 103% (inactive) |  |
| COc1ccc2c(c1)CN(C)CC2c1ccc(Cl)c(Cl)c1 (stereo not given) |  | 9350 nM (active) |
| Cn1c(CCCC(=O)O)nc2cc(N(CCCl)CCCl)ccc21 | 98.7% (inactive) |  |
| CC1=NN=C(c2ccc(N)cc2)c2cc3c(cc2C1)OCO3 | 90% (inactive) |  |
| C[C@@H]1[C@H](O)[C@@H](C)C=CC=CCCC=CC=CC=CC=C[C@H](O[C@H]2O[C@@H](C)[C@H](O)[C@@H](N)[C@@H]2O)CC2O[C@](O)(C[C@@H](O)[C@H](O)CC[C@@H](O)C[C@@H](O)C[C@@H](O)CC(=O)O[C@H]1C)C[C@H](O)[C@H]2C(=O)O | 88.5% (inactive) |  |
| C[C@]12COC(=O)C[C@@H]1CC[C@@H]1[C@H]2CC[C@@]2(C)[C@H]1CC[C@]2(C)O | 92.6% (inactive) |  |
| C[C@@H]1O[C@@H](O[C@@H]2C=C3CC[C@@H]4[C@@H](CC[C@]5(C)[C@H](c6ccc(=O)oc6)CC[C@@]45O)[C@@]3(C)CC2)[C@H](O)[C@H](O)[C@H]1O |  | 46.9 nM (active) |
| NCC1(CC(=O)O)CCCCC1 | 90.5% (inactive) |  |
| CC(C)N(CCNC(=O)CN1CCCC1=O)C(C)C | 102% (inactive) |  |
| CC(C)c1cccc(C(C)C)c1O | 88.8% (inactive) |  |

| Structure (SMILES) | viability | Potency |
| --- | --- | --- |
| CNC(=O)c1ccc(N2C(=S)N(c3ccc(C#N)c(C(F)(F)F)c3)C(=O)C23CCC3)cc1F | 104% (inactive) |  |
| Cc1cccc(C)c1NC(=O)CN1CCCC1=O | 112% (inactive) |  |
| C=CCON=C(C[C@H]1O[C@@H]2O[C@]3(C)CC[C@@H]4[C@H](C)CC[C@@H]([C@H]1C)[C@@]24OO3)[C@H]1O[C@@H]2O[C@]3(C)CC[C@H]4[C@H](C)CC[C@@H]([C@@H]1C)[C@@]24OO3 |  | 743 nM (active) |
| CCCCCC[C@H]1C(=O)O[C@H](C)[C@H](NC(=O)c2cccc(NC=O)c2O)C(=O)O[C@@H](C)[C@@H]1OC(=O)CC(C)C | 78.2% (inactive) |  |
| CNCC(O)c1ccc(O)cc1 (stereo not given) | 94.7% (inactive) |  |
| CC[C@@]1(O)C(=O)OCc2c1cc1n(c2=O)Cc2cc3ccccc3nc2-1 |  | 66.2 nM (active) |
| COC[C@H]1OC(=O)c2coc3c2[C@@]1(C)C1=C(C3=O)C2CCC(=O)[C@@]2(C)C[C@H]1OC(C)=O (stereo not given in full) | 99.6% (inactive) |  |
| CC(C)[C@]12O[C@@H]1[C@@H]1O[C@]13[C@]1(O[C@H]1C[C@@H]1C4=C(CC[C@@]13C)C(=O)OC4)[C@H]2O |  | 1.2 nM (active) |
| CCc1c(C(=O)C(N)=O)c2c(OCC(=O)O)cccc2n1Cc1ccccc1 | 109% (inactive) |  |
| CC(=CCCC1=CCC(C2=CC(=O)OC2O)OC1O)CCC1=C(C)CCCC1(C)C (stereo not given) | 92.6% (inactive) |  |
| COC(=O)[C@@H](N)CCCN=C(N)N[N+](=O)[O-] | 110% (inactive) |  |
| CCOc1ccccc1-n1c(C(C)N2CCN(C(=O)COc3ccc(Cl)cc3)CC2)nc2ccccc2c1=O (stereo not given) |  | 2630 nM (active) |
| N[C@@H](Cc1ccc(N(CCCl)CCCl)cc1)C(=O)O |  | 9350 nM (active) |
| CC(C)CC(N(C)C)C1(c2ccc(Cl)cc2)CCC1 (stereo not given) | 98.7% (inactive) |  |
| C[C@H]([C@H](O)CCC(C)(C)O)[C@H]1CC[C@@]2(O)C3=CC(=O)[C@@H]4C[C@@H](O)[C@@H](O)C[C@]4(C)[C@@H]3CC[C@]12C | 98.5% (inactive) |  |
| CC1=C2C[C@@H]3[C@@H](CC=C4C[C@@H](O)CC[C@@]43C)[C@@H]2CC[C@]12O[C@H]1C[C@H](C)CN[C@H]1[C@H]2C | 85.7% (inactive) |  |
| C#C[C@]1(O)C=C[C@@H]2[C@@H]3CCC4=CC(=O)CC[C@@H]4[C@H]3CC[C@@]21CC | 99.5% (inactive) |  |
| C[C@]12CCC(=O)C(O)=C1CC[C@@H]1[C@H]3CCC(=O)[C@@]3(C)CC[C@@H]12 | 94% (inactive) |  |
| C=C[C@@H]1CN2CCC1C[C@@H]2[C@@H](O)c1ccnc2ccccc12 (stereo not given in full) | 87.9% (inactive) |  |
| COc1cccc2c1[C@]13CCN(CC4CC4)[C@H](C2)[C@]1(OC)CCC(=O)C3 | 88.8% (inactive) |  |
